These results are taken from the supplement of paper PMC11219838.

Values without a mark were called inactive.

The subject of the test is Caenorhabditis elegans L1 (N2). The test can be described thus: survival and reproduction score of C. elegans L1 (0: 0-10 living worms, 1: 11-20, 2: 21-50, 3: >50, 4: overgrown) (score 0-4); higher = more worms, less nematicidal, active = 1 or less; extreme values may be limits of the assay. The conditions noted are these: 60 µM; 6 days; temperature: 20 °C. The gist of the method: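 Compound was pinned to a final 60 µM (0.6% v/v DMSO) into 96-well wells, each holding about 20 synchronized C. elegans N2 L1s and E. coli HB101 in liquid NGM. After 6 days of shaking at 200 rpm and 20 °C in sealed plates, the worms in each well were examined. The ordinal readout of survival and reproduction, based on living worms per well, was assessed under a dissection microscope. On this scale 0 meant 0–10 worms and 4 meant overgrown, starved wells, and two biological replicates were averaged.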
For `COc1cccc(-c2nc(-c3ccc(Br)cc3)no2)c1`, the “survival and reproduction score” value was 0 (active).
With `Cc1ccc(-c2nnc(SCc3ccccc3F)o2)cc1`, the “survival and reproduction score” value is 4.
For `O=C(CSc1nnc(-c2cccc(Br)c2)o1)N1CCCCC1`, the “survival and reproduction score” value was 4.
Under `Fc1cccc(-c2nc(-c3ccccc3)no2)c1` stands 0 (active); under `Cc1cc(C)cc(OCc2nc(-c3cc(C)nc4ccccc34)no2)c1`, 4.
Under `CC(C)Oc1ccc(-c2nc(-c3ccccc3)no2)cc1` stands 0 (active).
`CCc1ccc(OCc2nc(-c3ccc(C)cc3)no2)cc1`: the “survival and reproduction score” value is 2.
`O=C(CSc1nnc(-c2ccco2)o1)NC1CCCCC1`: the “survival and reproduction score” value is 4.
Under `COc1cccc(-c2noc(CSc3ccc(Cl)cc3)n2)c1` stands 4.
As for `CCOc1ccc(-c2noc(-c3ccncc3)n2)cc1OC`, the “survival and reproduction score” value is 4.
The value for `O=C(NCCc1ccccc1)c1ccccc1-c1nc(-c2ccccc2Cl)no1` was 4; that for `O=C(CSc1nnc(-c2ccc(Cl)cc2)o1)NC1CC2CCC1C2` (stereo not drawn) was 4.
The value for `CC(C)c1ccc(OCc2nc(-c3ccccn3)no2)cc1` was 4.
`c1ccc(-c2nc(C3CCCCC3)no2)cc1`: the “survival and reproduction score” value was 0 (active).
The value for `CCOc1ccccc1-c1nnc(SCC(=O)NC(C)CC)o1` (stereo not drawn) was 4; that for `Clc1cccc(OCc2nc(-c3ccncc3)no2)c1` was 3.5.
Under `CCC(=O)Nc1ccccc1-c1nc(-c2ccccn2)no1` stands 4; under `O=C(CSc1nnc(-c2cccc(Br)c2)o1)Nc1ccccn1`, 4; under `Cc1cc(Cl)ccc1OCc1nc(-c2ccncc2)no1`, 0.5 (active).
As for `COc1nc(C)ccc1-c1noc(-c2ccc(C)cc2)n1`, the “survival and reproduction score” value was 4.
The value for `Clc1ccccc1-c1noc(-c2ccccc2Cl)n1` was 2; that for `O=C(CSc1nnc(-c2ccccc2Cl)o1)Nc1ccc(F)cc1` was 4; that for `Cc1ccc(-c2nc(-c3ccc(Br)cc3)no2)cc1` was 4.
Consider `CC(=O)Nc1ccc(NC(=O)c2ccccc2-c2nc(-c3ccccc3Cl)no2)cc1`, for which the “survival and reproduction score” value is 4.
Under `Cc1ccc(-c2noc(-c3cc(C)cc(C)c3)n2)cc1` stands 4; under `Cc1ccccc1-c1noc(COc2ccc(Cl)cc2Cl)n1`, 4; under `Cc1ccc(C)c(OCc2nc(-c3cccnc3)no2)c1`, 4.
The value for `COc1ccc(NC(=O)CSc2nnc(-c3ccccc3)o2)cc1` was 4; that for `Cc1ccc(OCc2nc(-c3cccnc3)no2)cc1C` was 4; that for `Cc1ccc(OCc2nc(-c3ccc(F)cc3)no2)cc1C` was 4.
The value for `Cc1ccc(-c2nc(C3CCCCC3)no2)cc1` was 0 (active); that for `COc1cccc(-c2noc(COc3ccc(C)cc3)n2)c1` was 4; that for `Cc1ccc(CSc2nnc(-c3ccncc3)o2)cc1` was 4.
With `Clc1cc(Br)ccc1OCc1nc(-c2cccnc2)no1`, the “survival and reproduction score” value was 4.
`Cc1cccc(-c2noc(C3CCCCC3)n2)c1`: the “survival and reproduction score” value is 3.5.
Consider `Cc1cccc(-c2nnc(SCC(=O)Nc3ccccc3C(C)C)o2)c1`, for which the “survival and reproduction score” value is 4.
For `c1cncc(-c2noc(-c3cccc4ccccc34)n2)c1`, the “survival and reproduction score” value was 4.
`Cc1[nH]c2ccc(-c3nnc(SCC(=O)NCc4ccc(F)cc4)o3)cc2c1C`: the “survival and reproduction score” value is 4.
